Assay results as given in PubChem BioAssay (Tox21).
Records with an inconclusive call do not appear. Where a call stands in place of a potency, no number is given. The source made the active and inactive calls. Unless noted, calls follow the shape of the dose curve; as a rule, active = well fitted curve in the direction sought with a large enough effect in the repeat runs; inconclusive = weak or mixed curves; inactive = no such curve, though single readings can be large; an effect the other way counts as inactive or inconclusive.

What was measured:
[1] = target: Peroxisome proliferator-activated receptor delta (Homo sapiens) (UniProt Q03181); assay: qHTS assay to identify small molecule agonists of the peroxisome proliferator-activated receptor delta (PPARd) signaling pathway (AID 743212; calls by dose curve; also: potency is read from the fitted curve at half-maximal effect)
Summary of the method: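 A PPARd-bla HEK293H line with beta-lactamase under an Upstream Activator Sequence is treated with compounds at 37 C. Substrate loading for 2 h at room temperature precedes the fluorescence measurement.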

[2] = qHTS assay to identify small molecule antagonists of the peroxisome proliferator-activated receptor delta (PPARd) signaling pathway - cell viability counter screen (AID 743213); also: nearly all actives have a fitted effect of over 50% in size
Summary of the method: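 Luminescence from CellTiter-Glo, added after the bla read and incubated 30 min at room temperature, gives viability of HEK293H PPARd-bla cells exposed to compounds for 17 h at 37 C with 300 nM L165041.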

[3] = target: Peroxisome proliferator-activated receptor delta (Homo sapiens) (UniProt Q03181); assay: qHTS assay to identify small molecule antagonists of the peroxisome proliferator-activated receptor delta (PPARd) signaling pathway (AID 743215; active = well fitted inhibition curve with a large enough effect in the signal ratio in the repeat runs, not every such curve was filed as active; the % refers to the signal ratio;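 also: cells stimulated with agonist L165041 at 300 nM final during compound exposure; series mostly up to about 62 µM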)
Summary of the method: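 HEK293H UAS-bla, PPARd; agonist L165041 300 nM final with cpd in DMSO; 37 C 17 h; FRET substrate, RT 2 h; fluorescence intensity.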

[4] = target: Bile acid receptor (Homo sapiens) (UniProt Q96RI1); assay: qHTS assay to identify small molecule antagonists of the farnesoid-X-receptor (FXR) signaling pathway (AID 743217; active = well fitted inhibition curve with a large enough effect in the signal ratio in the repeat runs, not every such curve was filed as active; the % refers to the signal ratio)
Summary of the method: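 GeneBLAzer FXR-UAS-bla HEK 293T, CDCA-stimulated (50 uM final). Compound treatment 16 h, 37 °C. Detection: beta-lactamase cleavage of B/G FRET substrate, fluorescence.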

[5] = qHTS assay to identify small molecule agonists of the farnesoid-X-receptor (FXR) signaling pathway - cell viability counter screen (AID 743218); also: nearly all actives have a fitted effect of over 45% in size
Summary of the method: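 Parallel cytotoxicity test: compound-treated (16 h, 37 C) HEK 293T FXR-bla reporter cells were lysed with CellTiter-Glo and luminescence recorded.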

[6] = target: Bile acid receptor (Homo sapiens) (UniProt Q96RI1); assay: qHTS assay to identify small molecule agonists of the farnesoid-X-receptor (FXR) signaling pathway (AID 743220; active = well fitted activation curve with a large enough effect in the signal ratio in the repeat runs, not every such curve was filed as active; the % refers to the signal ratio)
Summary of the method: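 Beta-lactamase reporter under UAS control in GeneBLAzer FXR HEK 293T cells (5000/well) measured with LiveBLAzer FRET substrate after 2 h at room temperature. Compound exposure lasted 16 h at 37C.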

[7] = qHTS assay to identify small molecule antagonists of the farnesoid-X-receptor (FXR) signaling pathway - cell viability counter screen (AID 743221; active = well fitted cell-killing curve with a large enough effect in the repeat runs, not every such curve was filed as active; also: nearly all actives have a fitted effect of over 50% in size)
Summary of the method: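 Compound effects on cell number were measured as CellTiter-Glo luminescence in HEK 293T cells expressing FXR-UAS-bla, after 16 h at 37 C with 50 uM CDCA (final).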

[8] = target: Vitamin D3 receptor (Homo sapiens) (UniProt P11473); assay: qHTS assay to identify small molecule agonists of the vitamin D receptor (VDR) signaling pathway (AID 743222; calls by dose curve)
Summary of the method: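 In VDR-bla cells, compound-induced beta-lactamase expression is quantified by FRET substrate fluorescence. Treatment lasts 16 h at 37C; substrate develops 2 h at room temperature.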

[9] = target: Vitamin D3 receptor (Homo sapiens) (UniProt P11473); assay: qHTS assay to identify small molecule antagonists of the vitamin D receptor (VDR) signaling pathway (AID 743223; active = well fitted inhibition curve with a large enough effect in the signal ratio in the repeat runs, not every such curve was filed as active; the % refers to the signal ratio)
Summary of the method: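 Beta-lactamase activity in VDR-bla cells is measured by FRET substrate fluorescence (2 h, room temperature) after cells spend 16 h at 37C with test compound and 3 nM final 1alpha,25-dihydroxyvitamin D3.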

[10] = qHTS assay to identify small molecule agonists of the vitamin D receptor (VDR) signaling pathway - cell viability counter screen (AID 743224); also: series mostly up to about 63 µM; nearly all actives have a fitted effect of over 50% in size
Summary of the method: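 Plated VDR-bla cells (4 h, 37C) received compound, incubated 16 h, then LiveBLAzer substrate 2 h RT; CellTiter-Glo added afterwards, luminescence read at 30 min.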

Sequence of Peroxisome proliferator-activated receptor delta (Homo sapiens) (Q03181 whole entry, looked up): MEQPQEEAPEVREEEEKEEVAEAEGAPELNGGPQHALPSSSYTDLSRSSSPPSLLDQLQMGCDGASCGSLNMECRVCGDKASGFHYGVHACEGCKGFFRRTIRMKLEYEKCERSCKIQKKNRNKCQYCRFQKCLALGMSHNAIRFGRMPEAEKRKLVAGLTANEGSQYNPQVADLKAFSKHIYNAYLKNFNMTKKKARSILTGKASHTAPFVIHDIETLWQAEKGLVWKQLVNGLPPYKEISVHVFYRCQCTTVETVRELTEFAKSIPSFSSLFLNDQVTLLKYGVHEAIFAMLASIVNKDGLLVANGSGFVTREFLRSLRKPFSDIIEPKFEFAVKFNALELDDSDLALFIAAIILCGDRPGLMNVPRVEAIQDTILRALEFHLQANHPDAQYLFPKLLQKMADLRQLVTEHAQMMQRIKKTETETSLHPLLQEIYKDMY
Sequence of Bile acid receptor (Homo sapiens) (Q96RI1 whole entry, looked up): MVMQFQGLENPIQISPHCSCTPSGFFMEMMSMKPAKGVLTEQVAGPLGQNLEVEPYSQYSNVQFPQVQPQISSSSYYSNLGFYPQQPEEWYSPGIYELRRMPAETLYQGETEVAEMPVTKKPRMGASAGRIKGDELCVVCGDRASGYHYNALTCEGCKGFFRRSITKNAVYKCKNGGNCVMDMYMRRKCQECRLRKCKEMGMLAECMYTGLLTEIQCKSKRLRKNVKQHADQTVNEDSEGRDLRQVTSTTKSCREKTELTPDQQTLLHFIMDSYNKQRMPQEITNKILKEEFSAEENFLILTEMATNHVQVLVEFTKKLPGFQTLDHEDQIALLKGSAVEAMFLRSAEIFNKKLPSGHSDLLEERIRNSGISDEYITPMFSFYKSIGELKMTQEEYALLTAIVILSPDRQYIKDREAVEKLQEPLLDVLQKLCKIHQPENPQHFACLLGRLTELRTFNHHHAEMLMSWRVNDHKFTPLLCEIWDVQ
Sequence of Vitamin D3 receptor (Homo sapiens) (P11473 whole entry, looked up): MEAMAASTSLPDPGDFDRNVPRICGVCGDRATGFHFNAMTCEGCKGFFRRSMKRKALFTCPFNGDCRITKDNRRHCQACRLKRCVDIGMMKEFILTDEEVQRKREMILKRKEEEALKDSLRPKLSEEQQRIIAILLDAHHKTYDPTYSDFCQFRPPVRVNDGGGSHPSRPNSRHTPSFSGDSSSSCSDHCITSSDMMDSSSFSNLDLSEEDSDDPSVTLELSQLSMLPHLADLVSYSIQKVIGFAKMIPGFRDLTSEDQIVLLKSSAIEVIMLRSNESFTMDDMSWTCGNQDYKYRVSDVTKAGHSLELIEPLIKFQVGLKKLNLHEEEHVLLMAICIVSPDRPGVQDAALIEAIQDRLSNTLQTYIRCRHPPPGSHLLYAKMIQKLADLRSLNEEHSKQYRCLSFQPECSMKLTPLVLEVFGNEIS

SMILES	Potency [1]	outcome [2]	outcome [3]	outcome [4]	outcome [5]	outcome [6]	outcome [7]	outcome [8]	outcome [9]	outcome [10]
O=C(O)CCCCCCCCC(=O)O	inactive	inactive	inactive	inactive	inactive	inactive	inactive	inactive	inactive	–
C[Si]1(C)O[Si](C)(C)O[Si](C)(C)O[Si](C)(C)O1	inactive	inactive	inactive	inactive	inactive	inactive	inactive	–	inactive	–
COC(=O)CCCC(=O)OC	inactive	inactive	inactive	inactive	inactive	inactive	inactive	inactive	inactive	–
CCCCC(C=O)CC (stereo not drawn)	inactive	inactive	inactive	inactive	inactive	inactive	inactive	inactive	–	–
CC(C)CCCCCCCOC(=O)CCCCC(=O)OCCCCCCCC(C)C	inactive	inactive	inactive	inactive	inactive	inactive	inactive	inactive	inactive	inactive
CC(C)c1cccc(C(C)C)c1	inactive	inactive	inactive	inactive	inactive	inactive	inactive	inactive	inactive	–
CCNc1ccccc1	inactive	inactive	inactive	inactive	inactive	inactive	inactive	inactive	inactive	–
CC(=O)c1ccc(O)cc1	inactive	inactive	inactive	inactive	inactive	inactive	inactive	inactive	inactive	inactive
O=C1C(c2[nH]c3ccccc3c2O)=Nc2ccccc21	inactive	inactive	inactive	inactive	inactive	inactive	inactive	–	–	inactive
O=C1c2ccccc2CCc2ccccc21	inactive	inactive	inactive	inactive	inactive	inactive	inactive	–	–	inactive
C=C(C)C(=O)OCC(C)C	inactive	inactive	inactive	inactive	inactive	inactive	inactive	–	inactive	inactive
COc1ccc([N+](=O)[O-])cc1N	inactive	inactive	inactive	inactive	inactive	inactive	inactive	inactive	inactive	–
c1ccc(Oc2ccccc2)cc1	inactive	inactive	inactive	inactive	inactive	inactive	inactive	–	inactive	inactive
CSc1ccc(Cl)cc1	inactive	inactive	inactive	inactive	inactive	inactive	inactive	inactive	inactive	inactive
CC(C)(C)c1cc(Cc2cc(C(C)(C)C)c(O)c(C(C)(C)C)c2)cc(C(C)(C)C)c1O	inactive	inactive	inactive	inactive	inactive	inactive	inactive	–	inactive	–
CC(C)(Oc1ccc(CCNC(=O)c2ccc(Cl)cc2)cc1)C(=O)O	38.9 µM (active)	inactive	inactive	inactive	inactive	inactive	inactive	inactive	inactive	inactive
CCOC(=O)n1ccn(C)c1=S	inactive	inactive	inactive	inactive	inactive	inactive	inactive	–	–	–
CC(C)CC(C)O (stereo not drawn)	inactive	inactive	inactive	inactive	inactive	inactive	inactive	–	inactive	inactive
O=S(=O)(O)c1ccc(N=Nc2c(O)ccc3cc(S(=O)(=O)O)ccc23)cc1	inactive	inactive	inactive	inactive	inactive	inactive	inactive	inactive	inactive	inactive
OC1C(O)C(O)C(O)C(O)C1O (stereo not drawn)	inactive	inactive	inactive	inactive	inactive	inactive	inactive	inactive	inactive	inactive
CC(C)OC(=O)COc1ccc(Cl)cc1Cl	inactive	inactive	inactive	inactive	inactive	inactive	inactive	–	–	–
COc1ccc(CCC(C)=O)cc1	inactive	inactive	inactive	inactive	inactive	inactive	inactive	–	inactive	inactive
CC(C)CC(=O)CC(C)CC(C)C (stereo not drawn)	inactive	inactive	inactive	inactive	inactive	inactive	inactive	–	–	inactive
CCCCCCCCCCCC(=O)OC	inactive	inactive	inactive	inactive	inactive	inactive	inactive	–	inactive	inactive
CC(=O)OC1CC(C)OC(C)O1 (stereo not drawn)	inactive	inactive	inactive	inactive	inactive	inactive	inactive	–	–	–
Clc1ccccn1	inactive	inactive	inactive	inactive	inactive	inactive	inactive	–	inactive	inactive
